Screening data (PubChem)
The full list was thinned out, with hits kept by preference.
CHX counter – affects cycloheximide protein synthesis inhibition readout, counter-screen; cell reporter, cycloheximide protein synthesis inhibition counterscreen; max response, %; 300,000 tested, 12% active; in the data active = max response mostly above about 13%, no sharp cut-off; inactive = mostly below about 14%; note: read at 38.3 µM for the half of the compounds with a filed dose
LmPK inh – LmPK (Leishmania mexicana) enzyme inhibition; Q27686; purified LmPK, Kinase-Glo ATP luminescence, 1 h; Potency, µM (series often up to 57.5 µM), hits mostly inhibitors; 290,000 tested, 0.37% active
Target sequence (Q27686 whole entry, looked up): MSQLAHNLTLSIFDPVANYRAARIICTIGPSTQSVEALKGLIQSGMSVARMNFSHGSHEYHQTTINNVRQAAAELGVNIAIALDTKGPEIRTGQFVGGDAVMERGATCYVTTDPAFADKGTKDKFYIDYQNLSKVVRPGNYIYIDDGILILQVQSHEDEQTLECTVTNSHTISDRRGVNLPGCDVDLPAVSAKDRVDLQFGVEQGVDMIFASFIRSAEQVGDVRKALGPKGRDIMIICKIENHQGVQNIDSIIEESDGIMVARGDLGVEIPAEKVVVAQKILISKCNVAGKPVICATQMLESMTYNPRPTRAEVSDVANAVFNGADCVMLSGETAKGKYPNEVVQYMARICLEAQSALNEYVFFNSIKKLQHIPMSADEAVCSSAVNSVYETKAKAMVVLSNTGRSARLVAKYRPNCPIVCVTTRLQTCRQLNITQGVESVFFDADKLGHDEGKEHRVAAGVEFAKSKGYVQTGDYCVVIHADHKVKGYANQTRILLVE
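qHTS format; LmPK 0.1 nM; substrates PEP 0.5 mM and ADP 0.1 mM. One-hour room-temperature incubation, then coupled luciferase luminescence; 0.5 nM enzyme wells mark activation.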
Shiga toxin inh – inhibitors of Shiga toxin in Vero cells; AID 2315; inhibition, % at 38.7 µM; 290,000 tested, 9.2% active; Vero cells, Shiga toxin protein synthesis inhibition reporter; in the data active = inhibition mostly above about 28%, no sharp cut-off; inactive = mostly below about 43%
Giardia FBPA inh – inhibitors of Giardia lamblia fructose-1,6-bisphosphate aldolase; A8B2U2; purified Giardia FBPA; Potency, µM (titrated, usually from 59.6 µM), hits mostly inhibitors; 290,000 tested, 0.71% active; note: nearly all actives have a fitted effect of over 55% in size
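Giardia FBPA (40 nM reagent) was preincubated 10 min at RT with compound (up to 57.5 uM final), then substrate plus GAPDH/TPI/NAD/arsenate coupling system with diaphorase/resazurin was added; resorufin fluorescence (525/598 nm) was read after 20 min.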
RE007 growth inh – less growth of the S. pombe RE007 Vpr strain | S. pombe RE007 Vpr strain, BacTiter-Glo ATP luminescence, 24 h | Potency, µM (doses to about 92.2 µM), actives largely listed as inhibitors | 360,000 tested, 0.21% active; active = well fitted falling curve with a large enough effect; inconclusive = small, poorly fitted or top-dose-only effect; inactive = no such curve, though single readings can be large or run the other way; note: nearly all actives have a fitted effect of over 50% in size
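Fission yeast RE007 carrying one integrated HIV-1 vpr copy, seeded at OD 0.01 in PMG+AL medium with 23 nL pinned compound. Grown 24 h at 30 degrees; viability read by BacTiter-Glo luminescence after 5 min.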
TbPYK inhibitor – inhibitors of Trypanosoma brucei pyruvate kinase; Q57TT1; TbPYK enzyme, Kinase-Glo Plus ATP luminescence, 45 min; Potency, µM (titrated, usually from 76.8 µM), actives largely listed as inhibitors; 410,000 tested, 0.12% active; AID 624173; note: nearly all actives have a fitted effect of over 50% in size
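ADP (130 uM final) triggers the TbPYK reaction after compound addition; incubation is 45 min at room temperature. Kinase-Glo Plus is then added and luminescence imaged. Normalized data are fitted to concentration-effect curves.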
Numbers stand for hits; - = inactive; ? = inconclusive; . = no result shown; + = active, no number; [ ] = remark or other dose. Unless noted, calls come from the whole dose curve; as a rule, active = well fitted curve in the direction sought with a large enough effect; inconclusive = small, poorly fitted or top-dose-only effect, or another doubt; inactive = no such curve, though single readings can be large; an effect the other way counts as inactive or inconclusive.

SMILES | CHX counter | LmPK inh | Shiga toxin inh | Giardia FBPA inh | RE007 growth inh | TbPYK inhibitor
O=C(/C=N/O)Nc1ccc2sc3ccccc3c2c1 | 54 | - | 71 | - | - | -
COc1ccc(NC(=O)N2CCC3(CC2)OCCO3)cc1 | 27 | - | - | - | - | -
CC1CCCCN1S(=O)(=O)c1cc2c(=O)nc3ccccn3c2cc1Cl (stereo not given) | . | . | . | . | . | -
COc1ccc(NC(=O)Nc2ccc3c(c2)OCO3)c(C)c1 | 66 | - | 82 | . | - | -
C=CCOc1ccc(C(=O)Nc2ccc(OCC)cc2)cc1 | - | - | - | - | - | -
Cc1ccccc1Nc1c(-c2cccnc2)nc2ccc(Cl)cn12 | . | . | . | . | . | -
Cc1cccc(C(=O)NC2CCN(C(=O)NCc3ccccc3)CC2)c1 | - | - | - | - | - | -
COc1ccc(C(C#N)=Cc2ccc(N(C)CCC#N)cc2)cc1 | . | . | . | . | - | -
O=[N+]([O-])c1nn(-c2ccc3c(c2)OCCO3)n(O)c1=Nc1ccc(Cl)cc1 | 34 | - | 117 | - | - | -
COc1ccc(CCNC(=O)c2ccc3c(c2)N(Cc2ccccc2C)C(=O)c2ccccc2S3)cc1OC | . | . | . | . | . | -
C#CCSc1nnc(-c2c[nH]c3ccccc23)n1C | 18 | - | - | - | - | -
CCC(C)[C@H](NS(=O)(=O)c1ccc(C)cc1)C(=O)N1CCC(C(=O)N[C@@H](Cc2ccccc2)C(=O)O)CC1 (stereo not given in full) | - | - | - | - | - | -
Cc1ccc(SCCOCCN2CCOCC2)cc1 | - | - | - | ? | - | -
CC(C)(C)C(=O)NC(=S)NNC(=O)c1sc2ccccc2c1Cl | 48 | - | - | - | - | -
COc1ccc(C(=O)Nc2cc(OC)cc(OC)c2)cc1 | 39.9 | 14.1µM | 64.9 | - | - | -
CCOc1ccc2cc(C#N)c(SCC(=O)N3CCOCC3)nc2c1 | 30.0 | - | 101.0 | - | - | -
Cc1ccc2nc(/C(C#N)=C/c3ccccc3C(=O)O)[nH]c2c1 | 18.5 | - | - | - | - | -
CCN1C(=O)[C@@H]2Cc3c([nH]c4ccccc34)C(c3ccc(OC)cc3)N2C1=S (stereo not given in full) | 21.5 | - | 32.4 | - | - | -
COCC(=O)N1CCCC(N(C)CCc2ccc(OC)c(OC)c2)C1 (stereo not given) | 18 | - | . | - | - | -
COc1cc(C(=O)Nc2ccc(Cl)c(C(F)(F)F)c2)cc(OC)c1OC | - | - | - | - | - | -
O=C(Nc1ccc(Cl)c(Cl)c1)Nc1nccs1 | 34 | - | 69 | - | ? | -
CCOc1ccc(N(CC(=O)Nc2ccc3c(c2)OCO3)S(=O)(=O)c2ccccc2)cc1 | . | . | . | . | . | -
CC(=O)c1cccc(NC(=O)CSc2ccc(-c3ccco3)nn2)c1 | - | - | - | . | - | ?
COc1cc(/C=C(\C#N)c2nc3ccccc3s2)ccc1OCC(=O)Nc1ccccc1 | - | - | - | - | - | -
CCOc1ccc(-n2c(C)c(C(=O)OC)c3cc(O)ccc32)cc1 | - | - | - | - | - | -
SMILES | CHX counter | LmPK inh | Shiga toxin inh | Giardia FBPA inh | RE007 growth inh | TbPYK inhibitor
COc1ccc(N/C=C2\CCc3ccccc3C2=O)cc1 | - | 12.6µM | - | 11.2µM | ? | ?
O=C(Nc1ccon1)Nc1cccc(Cl)c1Cl | 9.6 | - | - | - | - | -
O=C(NNC(=S)NC1CCCCC1)c1sc2ccccc2c1Cl | 10 | - | - | - | - | -
Cn1c(C(=O)Nc2cccc(Cl)c2)cc2c(=O)n(C)c3ccccc3c21 | . | . | . | . | . | -
CC12CN3CCN(C1)CC(C)(C3)C2=NN | 21 | - | 74 | - | - | -
COc1ccc(-c2coc3cc(O[C@@H]4O[C@H](CO)[C@@H](O)[C@H](O)[C@H]4O)ccc3c2=O)cc1 | . | . | . | . | - | -
COc1ccc(C(=O)c2sc(Nc3ccccc3)nc2N)cc1 | 41 | - | - | - | - | -
O=C(c1cc2cc(Cl)ccc2[nH]1)N1CCN(c2ccc(F)cc2)CC1 | - | - | - | - | - | -
COc1cccc(-c2nc(SC(C(C)=O)C(=O)N(C)C)c3c(=O)n(C)c(=O)n(C)c3n2)c1 (stereo not given) | . | . | . | . | . | -
O=C(O)c1cc(N/N=C/c2ccc(N3CCOCC3)cc2)ccc1Cl | 59 | - | 137 | - | - | -
Cc1nnsc1C(=O)Oc1ccc(C(C)C)cc1 | . | . | . | . | . | -
O=C(NC1CCCCC1)c1cc(-c2ccc(Cl)cc2)on1 | - | - | - | - | - | -
COC(=O)Cn1c(C)nc2c(sc3nc(C)cc(C)c32)c1=O | 49 | - | 111 | - | - | -
COC(=O)c1ccc(-n2c(C)ccc2-c2ccccc2)cc1 | 14 | - | - | - | - | -
O=C(CSCC(=O)Nc1nc(-c2ccc3c(c2)OCO3)cs1)Nc1nccs1 | - | - | - | - | - | -
COC(=O)c1ccccc1NC(=O)c1ccc2c(c1)OCCCO2 | 22 | - | - | . | - | -
CN(C)c1ncc2nc(CCc3ccccc3)c(=O)n(CCc3ccccc3)c2n1 | . | . | . | - | . | .
Cc1nc2ccc3nc(NC(=O)c4ccc5c(c4)OCCO5)sc3c2s1 | 12.2 | - | - | - | - | -
CS(=O)(=O)N(Cc1ccccc1)c1ccc(C(=O)Nc2ccc(Cl)cc2)cc1 | . | . | . | . | . | -
O=C(CCNC(=O)c1ccco1)Nc1ccc(C(F)(F)F)cc1 | - | - | - | - | - | -
O=C(O)c1cc(F)c(S(=O)(=O)N2CCN(S(=O)(=O)c3ccc4c(c3)OCCO4)CC2)cc1F | - | . | - | . | . | .
Nc1nnc(SCCOc2ccccc2)s1 | 17 | - | 27 | - | - | -
O=C(Nc1nc2nc(-c3ccccc3)cc(-c3ccccc3)n2n1)c1ccco1 | - | - | - | - | - | -
COc1ccc(C(=O)NNC(=S)NC(=O)C(C)(C)C)cc1 | - | - | - | ? | - | -
S=C(Nc1ccc(Br)cc1)Nc1ccc2c(c1)OCCO2 | 58.4 | - | 102.9 | - | - | -
SMILES | CHX counter | LmPK inh | Shiga toxin inh | Giardia FBPA inh | RE007 growth inh | TbPYK inhibitor
COc1ccccc1/C=C/C(=O)Nc1cccnc1Cl | 30 | - | 51 | - | - | -
CC(C)N1CC(COc2ccc(Cl)cc2Cl)OC1=O (stereo not given) | - | - | - | - | - | -
O=C(CSc1nc2ccccc2[nH]1)Nc1ccc2c(c1)OCCO2 | 40.7 | - | - | - | - | -
COc1ccc(OC)c(/C=N/N=C(\N)c2nonc2N)c1 | 38.0 | - | 59.1 | - | - | -
CCN(Cc1ccccc1)c1ccc(N=Nc2nn(C)c(C)c2[N+](=O)[O-])cc1 | 17.2 | - | - | - | - | -
C/C(=N/NC(=O)c1ccoc1C)c1ccc(N2CCOCC2)cc1 | 62 | - | 115 | - | - | -
CN(C)c1ccc(CNc2nc(-c3ccco3)nn2C(=O)c2cccc([N+](=O)[O-])c2)cc1 | . | . | . | . | . | -
Cc1ccc(NC(=S)NCC(C)C)cc1 | 35 | - | 40 | - | . | -
COc1ccccc1C(=O)CSc1ccccn1 | 27 | - | 94 | - | - | -
Cc1c(N=C/C=C/c2ccccc2)cnn1C | 23.0 | - | - | - | - | -
